Measured values taken from PubChem BioAssay AID504725 (Broad Institute, 2011).
Results with a measured potency or affinity are listed apart.

These molecules were tested against KSHV LANA C-terminal domain (residues 932-1162) binding to LBS DNA (UniProt O40947) (assay: KSHV LANA DNA-binding disruption – biochemical, fluorescence polarization, cherry-picked samples, dose response (AID 504725)). Details: MBP-C-LANA / FAM-LBS DNA fluorescence polarization, percent change from plate compound-well median; series mostly up to 35 µM; activity change, negative = inhibition: at the top concentration; call rule not given here.

Activity change, negative = inhibition, inactive:
CC[C@H](C)[C@H](NC(N)=O)C(=O)Nc1ccc(NC(C)=O)cc1 3.35%
CCN(CC)S(=O)(=O)N1CCN(S(=O)(=O)N2CCOCC2)CC1 -1.93%
COc1ccccc1C(=O)NCC(=O)OCC(=O)N(CC(C)C)c1c(N)n(Cc2ccccc2)c(=O)[nH]c1=O 2.68%
COc1ccc(C2c3ccc(O)cc3Oc3ncn(CCCO)c(=N)c32)cc1OC (configuration not stated) -7.82%
COc1ccc(C(=O)c2ccsc2N)cc1 3.03%
Nc1c(-c2ccccn2)cnn1-c1nc(-c2ccc(F)cc2)cs1 1.14%
C=CC[C@@H](CC(=O)N(CCO)Cc1ccccc1)C(=O)NC[C@H](OC(=O)[C@@H](CC=C)CC(=O)OC(C)(C)C)c1ccccc1 -12.1%
COc1ccc(/C=N/NC(=O)c2ccc3nc[nH]c3c2)c(OC)c1 -4.41%
O=C(NCc1cccnc1)C(=O)C1C(=O)Nc2ccccc21 (configuration not stated) 1.28%
CN(c1ccccc1)S(=O)(=O)c1cccc(NS(=O)(=O)c2cccc(C(=O)O)c2)c1 2.38%
Cc1ccc(NC(=O)c2ccc(Cl)c(S(=O)(=O)N3CCc4ccccc43)c2)nc1 -5.6%
COC(=O)C1=C(N)OC2=C(C(=O)CCC2)C1c1cccs1 (configuration not stated) -1.63%
COC(=O)c1sc(C(F)(F)F)c(-c2ccccc2)c1S(=O)(=O)N1CCOCC1 0.068%
CCn1c(CN2CCCCC2)nc2cc(S(=O)(=O)N3CCCCC3)ccc21 2.61%
COc1cccc(C2CC(=O)Nc3cc4c(cc32)CCC4)c1 (configuration not stated) -1.11%
COc1ccccc1CNC(=O)C(=O)NCC1CCCN1S(=O)(=O)c1cccs1 (configuration not stated) 0.659%
Cc1nn(Cc2c(F)c(F)c(F)c(F)c2F)c(C)c1NC(=O)c1ccnn1C -5.68%
